Experimental data published in PubChem BioAssay (EPA / NIEHS).
Where “and” joins values, the source holds several entries; their conditions need not be identical. Equal entries are not always repeated. The source holds several records for some structures; these can differ, active in one and inactive in another. Calls of active or inactive are those of the source. Rule for the calls: active = hit-call score of the fitted dose curve at least 0.9, where 1 is the maximum; inactive = score below 0.9.

How the values were obtained:
[1] = read-out: C-C motif chemokine 2 (Homo sapiens) (UniProt P13500); assay: BSK_KF3CT_MCP1: BioMAP Diversity Plus: KF3CT Assay for Monocyte Chemoattractant Protein 1 (MCP1/CCL2) Biomarker Activity (AID 2283073); settings: primary human keratinocytes with fibroblasts; actives raise or lower the signal
Summary of the method: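 Human keratinocyte plus foreskin fibroblast primary co-culture exposed to chemical for 24 h. MCP-1 levels measured by ELISA. Bidirectional curve fitting relative to DMSO negative control as baseline.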

[2] = read-out: Matrix Metallopeptidase 9 (MMP9), MMP9 (gene 4318); assay: BSK_KF3CT_MMP9: BioMAP Diversity Plus: KF3CT Assay for Matrix Metallopeptidase 9 (MMP9) Biomarker Activity (AID 2283074); settings: primary human keratinocytes with fibroblasts; actives raise or lower the signal;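 for AC50: MMP9 protein level quantified by ELISA in the co-culture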
Summary of the method: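 ELISA read-out of MMP-9 at 24 h post-dosing in a co-culture of human skin keratinocytes and foreskin fibroblasts. Gain or loss of signal was fitted in both directions against DMSO.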

[3] = read-out: urokinase plasminogen activator (uPA), PLAU (gene 5328); assay: BSK_KF3CT_uPA: BioMAP Diversity Plus: KF3CT Assay for urokinase plasminogen activator (uPA) Biomarker Activity (AID 2283075); settings: primary human keratinocytes with fibroblasts; actives raise or lower the signal
Summary of the method: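 Skin co-culture (keratinocytes + foreskin fibroblasts), human primary; 24 h post-dose; uPA by ELISA; gain/loss fit vs DMSO baseline.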

CD40, CD40 (gene 958) = assay: BSK_LPS_CD40: BioMAP Diversity Plus: LPS Assay for CD40 Biomarker Activity (AID 2283076); settings: primary human HUVEC with PBMC; actives raise or lower the signal
Summary of the method: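 Primary human umbilical vein endothelial cells co-cultured with peripheral blood mononuclear cells, LPS-stimulated, were dosed with chemical and read 24 h later. CD40 levels were measured by ELISA and fitted bidirectionally against DMSO as negative control and baseline.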

[4] = read-out: E-selectin (Homo sapiens) (UniProt P16581); assay: BSK_LPS_Eselectin: BioMAP Diversity Plus: LPS Assay for Eselectin Biomarker Activity (AID 2283077); settings: primary human HUVEC with PBMC; actives raise or lower the signal
Summary of the method: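 Human umbilical vein endothelial cells co-cultured with peripheral blood mononuclear cells under LPS stimulation; E-selectin measured by ELISA 24 h after chemical dosing. Activity fitted bidirectionally against DMSO as negative control and baseline.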

[5] = read-out: Interleukin-8 (IL8), CXCL8 (gene 3576); assay: BSK_LPS_IL8: BioMAP Diversity Plus: LPS Assay for Interleukin-8 (IL8) Biomarker Activity (AID 2283078); settings: primary human HUVEC with PBMC; actives raise or lower the signal
Summary of the method: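 Human umbilical vein endothelial cells co-cultured with PBMC were stimulated with LPS; IL-8 levels were measured by ELISA 24 h after chemical dosing. Activity was fitted bidirectionally against DMSO as negative control and baseline.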

[6] = BSK_LPS_SRB: Viability Assessment in the BioMAP Diversity Plus: LPS Assay (AID 2283079); settings: primary human HUVEC with PBMC;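 note: total protein by sulforhodamine B absorbance as a cytotoxicity measure; measured one day after compound addition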
Summary of the method: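 Human umbilical vein endothelial cells co-cultured with PBMC (LPS system) were dosed for 24 h. Total protein was stained with 0.1% sulforhodamine B after 10% TCA fixation, read at 560 nm, and fitted bidirectionally against DMSO baseline.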

[7] = read-out: Interleukin-1 alpha (IL1a), IL1A (gene 3552); assay: BSK_LPS_IL1a: BioMAP Diversity Plus: LPS Assay for Interleukin-1 alpha (IL1a) Biomarker Activity (AID 2283080); settings: primary human HUVEC with PBMC; actives raise or lower the signal
Summary of the method: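 Human umbilical vein endothelial cells co-cultured with peripheral blood mononuclear cells were LPS-stimulated and exposed to test chemicals for 24 h. IL-1 alpha was quantified by ELISA, with bidirectional curve fitting against DMSO as the negative control and baseline.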

[8] = read-out: Monocyte Chemoattractant Protein-1 (MCP1), CCL2 (gene 6347); assay: BSK_LPS_MCP1: BioMAP Diversity Plus: LPS Assay for Monocyte Chemoattractant Protein-1 (MCP1) Biomarker Activity (AID 2283081); settings: primary human HUVEC with PBMC; actives raise or lower the signal;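 for AC50: co-culture stimulated with LPS; secreted MCP-1 protein quantified by ELISA in culture supernatant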
Summary of the method: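 HUVEC plus PBMC co-culture (human primary cells, LPS system) exposed to test chemical for 24 h; MCP-1 measured by ELISA. Bidirectional curve fitting against DMSO baseline; parallel SRB total-protein staining flags overt cytotoxicity.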

[9] = BSK_LPS_PGE2: BioMAP Diversity Plus: LPS Assay for Prostaglandin E2 (PGE2) Biomarker Activity (AID 2283082); settings: primary human HUVEC with PBMC; actives raise or lower the signal;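 for AC50: secreted prostaglandin E2 measured by ELISA in LPS-stimulated co-culture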
Summary of the method: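 PGE2 release measured by ELISA in an LPS-activated co-culture of human umbilical vein endothelial cells and peripheral blood mononuclear cells, read at 24 h post-dosing. DMSO served as baseline for bidirectional curve fitting.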

Measured: AC50

Chain of E-selectin (Homo sapiens) (P16581 whole entry, looked up): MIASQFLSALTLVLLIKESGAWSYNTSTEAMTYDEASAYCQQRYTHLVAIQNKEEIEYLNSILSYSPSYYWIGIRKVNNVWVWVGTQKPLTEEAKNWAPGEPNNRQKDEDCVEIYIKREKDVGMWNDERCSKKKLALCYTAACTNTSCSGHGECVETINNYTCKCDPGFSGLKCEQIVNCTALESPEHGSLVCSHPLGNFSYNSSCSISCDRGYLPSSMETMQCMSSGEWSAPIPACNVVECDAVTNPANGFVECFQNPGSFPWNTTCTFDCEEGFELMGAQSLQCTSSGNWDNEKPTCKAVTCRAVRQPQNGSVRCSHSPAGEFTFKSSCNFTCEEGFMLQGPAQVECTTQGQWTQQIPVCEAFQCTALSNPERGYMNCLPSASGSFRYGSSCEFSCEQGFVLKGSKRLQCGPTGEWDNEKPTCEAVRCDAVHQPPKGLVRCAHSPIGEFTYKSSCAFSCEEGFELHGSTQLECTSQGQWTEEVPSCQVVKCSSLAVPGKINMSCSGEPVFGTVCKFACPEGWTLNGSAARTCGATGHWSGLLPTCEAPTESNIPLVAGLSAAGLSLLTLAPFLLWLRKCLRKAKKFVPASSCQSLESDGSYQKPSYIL

Cc1ccc(O)cc1
active: [9] 4.37 µM
inactive: all other assays above

C=CCCCCCCCCC(=O)O
active: [9] 8.17 µM
inactive: all other assays above

CN(C)c1ccc(Cc2ccc(N(C)C)cc2)cc1
active: [5] 20 µM | [9] 5.6 µM
inactive: all other assays above

CC[C@H]1OC(=O)[C@H](C)[C@@H](O[C@H]2C[C@@](C)(OC)[C@@H](O)[C@H](C)O2)[C@H](C)[C@@H](O[C@@H]2O[C@H](C)C[C@H](N(C)C)[C@H]2O)[C@](C)(O)C[C@@H](C)C(=O)[C@H](C)[C@@H](O)[C@]1(C)O
not listed: [3]
inactive: all other assays above

COC(=O)CC(=O)OC
inactive: all assays above

Clc1nc(Cl)c(Cl)c(Cl)c1Cl
inactive: [1] | [2] | [3] | [6]
active: CD40, CD40 (gene 958) 30.4 µM | [4] 30.9 µM | [5] 32.7 µM | [7] 14.4 µM | [8] 32.1 µM | [9] 15.1 µM

Cc1ccc(N)cc1O
active: [9] 4.87 µM
inactive: all other assays above

CCOC(=O)CC(CC(=O)OCC)(OC(C)=O)C(=O)OCC
inactive: all assays above

CC1=CC(=O)CC(C)(C)C1
inactive: all assays above

COc1cccc(-c2ccc(/C=C\CN3CCCCCC3)cc2Cl)c1
active: [1] 28.5 µM | [2] 28 µM | CD40, CD40 (gene 958) 28.6 µM | [6] 26.8 µM | [7] 28.4 µM
inactive: [4] | [5] | [8] | [9]

O=C(O)CCN(C1(C(=O)NO)CCCC1)S(=O)(=O)c1ccc(Oc2ccc(F)cc2)cc1
not listed: [3]
inactive: all other assays above

CC1(C)C(=O)N(Br)C(=O)N1Br
inactive: all assays above

COc1ccc2sc(C(=O)Nc3nnn[nH]3)c(OC(C)C)c2c1
active: [1] 16.7 µM | [2] 27 µM | [3] 29.5 µM | CD40, CD40 (gene 958) 7.18 µM | [4] 23.4 µM | [5] 28.5 µM | [6] 9.83 µM | [7] 13.2 µM | [8] 19.8 µM | [9] 34.1 µM

CCCCC(CC)COC(=O)CCCCCCCCC(=O)OCC(CC)CCCC (configuration not stated)
active: [1] 3.97 µM
inactive: all other assays above

Cn1cnc([N+](=O)[O-])c1Sc1ncnc2nc[nH]c12
inactive: [1] | [2] | CD40, CD40 (gene 958) | [4] | [5] | [6] | [7] | [8] | [9]
active: CD40, CD40 (gene 958) 26.9 µM and 4.17 µM

O=C(O)c1cc(N=Nc2ccc(S(=O)(=O)Nc3ccccn3)cc2)ccc1O
not listed: [3]
inactive: all other assays above

NC(=O)NO
not listed: [3]
inactive: all other assays above

CCn1nc(Cc2ccccc2)cc1C1CCN(C[C@H]2C[C@H](N(C)[C@@H](C(=O)O)C(C)C)C[C@@H]2c2cccc(F)c2)CC1
inactive: all assays above

CNS(=O)(=O)c1cc(C(=O)N2CCC(CCN3C4CCC3CC(n3c(C)nc5ccccc53)C4)(c3cccc(F)c3)CC2)c(Cl)cc1F (configuration not stated)
inactive: [1] | [3] | [4] | [9]
active: [2] 20 µM | CD40, CD40 (gene 958) 20 µM | [5] 20 µM | [6] 17.4 µM | [7] 23.5 µM | [8] 24.2 µM

CC(C)CCCCCCOC(=O)c1ccc(C(=O)OCCCCCCC(C)C)c(C(=O)OCCCCCCC(C)C)c1
not listed: [3]
inactive: all other assays above

CC(=O)c1ccc2c(c1)[C@H](NC(=O)c1ccc(F)cc1)[C@@H](O)C(C)(C)O2
inactive: all assays above

CCOC(=O)COc1ccc2c(c1)CC(NCC(O)c1cccc(Cl)c1)CC2 (configuration not stated)
inactive: [1] | [2] | [3] | [4]
active: CD40, CD40 (gene 958) 29 µM | [5] 27.4 µM | [6] 28.4 µM | [7] 18.3 µM | [8] 29.2 µM | [9] 27.6 µM

CC(C)(O)c1coc(S(=O)(=O)NC(=O)Nc2c3c(cc4c2CCC4)CCC3)c1
active: [5] 0.148 µM
inactive: all other assays above

Cn1c(=O)cc(Oc2ccc(F)cc2F)c2cnc(NCC(C)(C)O)nc21
inactive: [1] | [2] | CD40, CD40 (gene 958) | [6]
active: [4] 3.35 µM | [5] 2.9 µM | [7] 3.97 µM | [8] 3.88 µM | [9] 1.76 µM

Cc1ccc(C)c(O)c1
active: [9] 9.83 µM
inactive: all other assays above

CC/C(=C\C(=N/O)C(N)=O)C(C)[N+](=O)[O-] (configuration not stated)
not listed: [3]
inactive: all other assays above

CCOC(=O)c1ccc(C2CCC(NC[C@H](O)COc3ccc(O)c(NS(C)(=O)=O)c3)CC2)cc1 (some centres not stated)
active: [2] 27.2 µM | [5] 30.9 µM | [6] 26.1 µM | [7] 29.9 µM | [8] 34.1 µM
inactive: all other assays above

CCNc1ccccc1
inactive: all assays above

C1=CCCC=CCCC=CCC1
not listed: [3]
inactive: all other assays above

C1N2CN3CN1CN(C2)C3
not listed: [1]
inactive: all other assays above

Cc1ccc(S(=O)(=O)O)cc1C
not listed: [1]
inactive: all other assays above

CCOCCO
not listed: [1]
inactive: all other assays above

CC(=O)OCCC(C)C
not listed: [3]
inactive: all other assays above

Nc1cccc(N)c1
not listed: [1]
inactive: all other assays above

CCCCC(CC)COC(=O)c1ccc(C(=O)OCC(CC)CCCC)cc1 (configuration not stated)
not listed: [3]
inactive: all other assays above

CC[C@H](C)C(=O)O[C@H]1C[C@@H](C)C=C2C=C[C@H](C)[C@H](CC[C@@H]3C[C@@H](O)CC(=O)O3)[C@H]21
active: [1] 32.5 µM | CD40, CD40 (gene 958) 13.8 µM | [4] 0.398 µM | [6] 3.95 µM | [7] 3.95 µM
inactive: [5] | [8] | [9]

CCCCCCCCCCCCc1ccccc1
active: CD40, CD40 (gene 958) 30.7 µM
not listed: [3]
inactive: all other assays above

CC(=O)OC[C@H]1O[C@@](COC(C)=O)(O[C@H]2O[C@H](COC(C)=O)[C@@H](OC(C)=O)[C@H](OC(C)=O)[C@H]2OC(C)=O)[C@@H](OC(C)=O)[C@@H]1OC(C)=O
not listed: [3]
inactive: all other assays above

Oc1ccc2c(c1)-c1ccccc1C2
active: CD40, CD40 (gene 958) 20 µM | [6] 20 µM | [9] 13.2 µM
not listed: [1]
inactive: all other assays above

CNCc1ccc(NC(=O)c2c[nH]c3c2C(=O)CCC3)cc1
not listed: [3]
inactive: all other assays above

C[C@](N)(Cc1ccc(O)c(O)c1)C(=O)O
not listed: [3]
inactive: all other assays above

CCCN(C1CCN(C(=O)C2CCNCC2)CC1)[C@@H]1CCc2ccc(OC)cc2C1
not listed: [1]
inactive: all other assays above
